Among the data in paper PMC7862700, “An all-to-all approach to the identification of sequence-specific readers for epigenetic DNA modifications on cytosine” are binding signal values, retold here.

Holding throughout (assay): DAPPL (digital affinity profiling via proximity ligation, sequencing); 10 mM Tris-HCl pH 7.5, 50 mM NaCl, 1 mM DTT, 4% glycerol, room temperature, 30 min; GST-TFs on glutathione beads, 16-mer random dsDNA library, 0.1% formaldehyde crosslink after washing; high values mean tight binding
Test [1] deals with T1, FEV (Homo sapiens, UniProt Q99581 1-238).
T1 sequence: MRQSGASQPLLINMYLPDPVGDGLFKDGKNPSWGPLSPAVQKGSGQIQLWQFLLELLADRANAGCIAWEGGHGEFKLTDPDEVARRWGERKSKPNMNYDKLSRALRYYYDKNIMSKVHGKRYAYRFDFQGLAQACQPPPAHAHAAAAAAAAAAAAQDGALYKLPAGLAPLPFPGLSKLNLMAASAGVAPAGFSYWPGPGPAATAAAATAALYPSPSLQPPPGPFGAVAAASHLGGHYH
To be noted: protein: recombinant; tags: N-terminal GST; dsDNA, one strand shown. Summed up: (§1)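 A tag-only sample was pooled with DNA-barcoded human transcription factors that had been expressed in yeast as GST fusions and captured on glutathione beads. The pools were incubated for 30 min at room temperature with 200 nmole of a random double-stranded 16-mer DNA library in Tris/NaCl/DTT/glycerol buffer, then washed, crosslinked with 0.1% formaldehyde, proximity-ligated (BsaI/T4 ligase, 1 h, 37 °C), PCR-amplified and sequenced on an Illumina NextSeq500. Binding signal is each hexamer's read frequency for a factor divided by its frequency for the tag-only sample.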

The target of test [2] is ETV5 (Homo sapiens, UniProt P41161 1-510). The note with it: protein: recombinant; tags: N-terminal GST; dsDNA, one strand shown. In short, it runs like this:
as §1

Test [3] deals with HSF1 (Homo sapiens, UniProt Q00613 1-529). To be noted: protein: recombinant; tags: N-terminal GST; chain copies: 3; dsDNA, one strand shown. In short, it runs like this:
as §1

The target of test [4] is T2, SPIC (Homo sapiens, UniProt Q8N5J4 1-248).
T2 sequence: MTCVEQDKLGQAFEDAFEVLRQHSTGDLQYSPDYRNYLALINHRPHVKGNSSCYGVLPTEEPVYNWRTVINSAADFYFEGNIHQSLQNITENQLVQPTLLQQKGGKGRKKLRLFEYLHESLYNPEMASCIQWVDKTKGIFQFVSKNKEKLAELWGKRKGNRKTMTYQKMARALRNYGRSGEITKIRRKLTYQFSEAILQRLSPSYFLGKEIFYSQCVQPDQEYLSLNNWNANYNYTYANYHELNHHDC
The note with it: protein: recombinant; tags: N-terminal GST; dsDNA, one strand shown. Summed up: as §1

Test [5] concerns the target ELF4 (Homo sapiens, UniProt Q99607 1-663). The note with it: protein: recombinant; tags: N-terminal GST; dsDNA, one strand shown. In short, it runs like this:
as §1

The target in test [6] is T3, ELK4 (Homo sapiens, UniProt P28324-2 1-405).
T3 sequence: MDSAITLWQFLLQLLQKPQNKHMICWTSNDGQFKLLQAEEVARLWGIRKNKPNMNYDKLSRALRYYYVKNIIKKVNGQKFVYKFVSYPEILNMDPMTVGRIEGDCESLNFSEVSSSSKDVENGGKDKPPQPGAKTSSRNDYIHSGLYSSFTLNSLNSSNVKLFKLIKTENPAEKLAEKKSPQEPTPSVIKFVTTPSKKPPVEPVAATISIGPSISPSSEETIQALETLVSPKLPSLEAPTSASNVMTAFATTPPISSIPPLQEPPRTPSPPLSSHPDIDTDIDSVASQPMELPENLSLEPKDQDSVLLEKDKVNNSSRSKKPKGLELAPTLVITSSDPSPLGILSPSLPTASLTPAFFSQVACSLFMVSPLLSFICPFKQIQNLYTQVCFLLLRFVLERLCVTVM
The note with it: protein: recombinant; tags: N-terminal GST; dsDNA, one strand shown. Summed up:
as §1

The target in test [7] is T4, ETV2 (Homo sapiens, UniProt O00321 1-342).
T4 sequence: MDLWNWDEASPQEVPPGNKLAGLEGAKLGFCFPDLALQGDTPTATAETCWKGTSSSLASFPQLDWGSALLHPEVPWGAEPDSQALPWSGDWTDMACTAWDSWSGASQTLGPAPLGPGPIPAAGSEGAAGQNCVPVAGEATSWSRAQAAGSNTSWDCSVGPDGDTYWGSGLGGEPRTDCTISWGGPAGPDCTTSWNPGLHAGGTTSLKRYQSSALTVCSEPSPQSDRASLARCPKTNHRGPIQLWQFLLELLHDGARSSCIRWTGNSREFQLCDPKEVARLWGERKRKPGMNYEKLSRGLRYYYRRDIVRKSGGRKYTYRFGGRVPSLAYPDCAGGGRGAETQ
The note with it: protein: recombinant; tags: N-terminal GST; dsDNA, one strand shown. Summed up: as §1

Test [8] concerns the target T5, ELF3 (Homo sapiens, UniProt P78545 1-371).
T5 sequence: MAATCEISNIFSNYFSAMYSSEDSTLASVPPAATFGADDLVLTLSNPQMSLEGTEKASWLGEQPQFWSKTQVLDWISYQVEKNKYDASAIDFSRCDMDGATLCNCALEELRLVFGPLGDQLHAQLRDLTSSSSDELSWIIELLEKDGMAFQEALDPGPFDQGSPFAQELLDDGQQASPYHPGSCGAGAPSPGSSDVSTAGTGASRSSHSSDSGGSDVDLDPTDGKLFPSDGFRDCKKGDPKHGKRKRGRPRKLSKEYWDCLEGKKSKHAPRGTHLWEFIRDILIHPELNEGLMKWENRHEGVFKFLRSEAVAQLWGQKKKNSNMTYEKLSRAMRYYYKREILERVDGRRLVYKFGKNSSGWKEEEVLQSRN
The note with it: protein: recombinant; tags: N-terminal GST; dsDNA, one strand shown. Summed up: as §1

The target of test [9] is CRX (Homo sapiens, UniProt O43186 1-299). The note with it: protein: recombinant; tags: N-terminal GST; dsDNA, one strand shown. In short, it runs like this: as §1
Chain of CRX (O43186 whole entry): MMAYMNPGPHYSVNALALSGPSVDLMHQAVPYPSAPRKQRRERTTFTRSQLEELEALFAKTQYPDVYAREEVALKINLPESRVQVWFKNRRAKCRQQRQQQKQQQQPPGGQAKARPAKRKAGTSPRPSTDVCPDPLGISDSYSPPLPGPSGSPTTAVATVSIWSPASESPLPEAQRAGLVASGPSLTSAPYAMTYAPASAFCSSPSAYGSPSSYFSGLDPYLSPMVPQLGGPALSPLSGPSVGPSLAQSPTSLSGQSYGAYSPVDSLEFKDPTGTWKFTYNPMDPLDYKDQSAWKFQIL
The target in test [10] is ETV1 (Homo sapiens, UniProt P50549 1-477). The note with it: protein: recombinant; tags: N-terminal GST; dsDNA, one strand shown. Summed up: as §1
Chain of ETV1 (P50549 whole entry): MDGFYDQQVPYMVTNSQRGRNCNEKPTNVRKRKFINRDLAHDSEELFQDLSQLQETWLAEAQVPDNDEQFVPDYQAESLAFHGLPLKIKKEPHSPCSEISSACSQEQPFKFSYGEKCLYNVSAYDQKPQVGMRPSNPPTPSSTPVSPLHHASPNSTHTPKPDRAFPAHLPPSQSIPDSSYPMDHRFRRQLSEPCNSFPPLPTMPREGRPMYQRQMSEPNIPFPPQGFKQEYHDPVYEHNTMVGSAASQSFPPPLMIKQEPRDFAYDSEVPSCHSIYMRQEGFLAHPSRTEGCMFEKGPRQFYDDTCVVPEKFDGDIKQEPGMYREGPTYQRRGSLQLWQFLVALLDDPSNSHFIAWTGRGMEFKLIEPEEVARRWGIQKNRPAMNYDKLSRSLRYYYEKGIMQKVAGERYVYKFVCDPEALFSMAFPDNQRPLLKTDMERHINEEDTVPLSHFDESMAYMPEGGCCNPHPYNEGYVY
Test [11] has as its target T6, ERF (Homo sapiens, UniProt P50548 1-548).
T6 sequence: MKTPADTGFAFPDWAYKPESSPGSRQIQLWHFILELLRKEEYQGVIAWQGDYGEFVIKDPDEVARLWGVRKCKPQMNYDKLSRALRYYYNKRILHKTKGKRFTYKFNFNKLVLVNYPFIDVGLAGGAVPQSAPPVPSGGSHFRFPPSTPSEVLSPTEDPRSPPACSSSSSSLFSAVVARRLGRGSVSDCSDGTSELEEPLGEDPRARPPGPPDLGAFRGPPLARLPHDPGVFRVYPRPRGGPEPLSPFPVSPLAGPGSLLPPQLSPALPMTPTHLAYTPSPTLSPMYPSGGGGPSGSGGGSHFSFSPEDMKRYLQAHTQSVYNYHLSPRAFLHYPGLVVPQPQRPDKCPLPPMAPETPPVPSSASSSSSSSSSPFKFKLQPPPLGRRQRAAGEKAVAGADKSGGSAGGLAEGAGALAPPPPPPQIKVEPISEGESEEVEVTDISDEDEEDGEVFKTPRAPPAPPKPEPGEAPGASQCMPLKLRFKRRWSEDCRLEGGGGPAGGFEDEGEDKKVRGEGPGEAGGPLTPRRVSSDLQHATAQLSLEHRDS
To be noted: protein: recombinant; tags: N-terminal GST; dsDNA, one strand shown. In short, it runs like this:
as §1

For test [12], the target named is T7, ETV3L (Homo sapiens, UniProt Q6ZN32 1-361).
T7 sequence: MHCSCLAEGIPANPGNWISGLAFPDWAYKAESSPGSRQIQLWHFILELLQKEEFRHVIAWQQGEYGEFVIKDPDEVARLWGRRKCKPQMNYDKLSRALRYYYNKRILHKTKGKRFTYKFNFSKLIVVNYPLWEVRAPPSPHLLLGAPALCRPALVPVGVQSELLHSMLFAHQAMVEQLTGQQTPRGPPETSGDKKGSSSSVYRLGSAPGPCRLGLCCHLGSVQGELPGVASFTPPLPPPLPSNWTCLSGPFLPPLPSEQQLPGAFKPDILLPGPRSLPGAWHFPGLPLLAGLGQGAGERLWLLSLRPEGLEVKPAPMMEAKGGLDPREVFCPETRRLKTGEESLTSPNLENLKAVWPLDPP
To be noted: protein: recombinant; tags: N-terminal GST; dsDNA, one strand shown. In short, it runs like this:
as §1

The target of test [13] is T8, ETS2 (Homo sapiens, UniProt P15036 1-469).
T8 sequence: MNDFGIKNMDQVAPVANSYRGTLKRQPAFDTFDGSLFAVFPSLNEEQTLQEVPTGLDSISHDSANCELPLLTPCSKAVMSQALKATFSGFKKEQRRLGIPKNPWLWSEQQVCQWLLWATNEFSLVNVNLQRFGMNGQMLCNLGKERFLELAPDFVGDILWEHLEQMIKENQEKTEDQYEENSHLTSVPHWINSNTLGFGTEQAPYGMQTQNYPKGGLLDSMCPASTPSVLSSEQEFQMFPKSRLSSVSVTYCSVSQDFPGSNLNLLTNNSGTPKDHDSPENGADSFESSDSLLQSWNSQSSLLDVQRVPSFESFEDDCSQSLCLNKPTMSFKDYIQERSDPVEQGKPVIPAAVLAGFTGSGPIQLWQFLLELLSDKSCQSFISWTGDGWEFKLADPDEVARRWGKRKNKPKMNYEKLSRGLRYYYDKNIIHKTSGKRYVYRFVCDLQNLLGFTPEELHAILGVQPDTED
The note with it: protein: recombinant; tags: N-terminal GST; dsDNA, one strand shown. Summed up:
as §1

Test [14] addresses T9, SPDEF (Homo sapiens, UniProt O95238 1-335).
T9 sequence: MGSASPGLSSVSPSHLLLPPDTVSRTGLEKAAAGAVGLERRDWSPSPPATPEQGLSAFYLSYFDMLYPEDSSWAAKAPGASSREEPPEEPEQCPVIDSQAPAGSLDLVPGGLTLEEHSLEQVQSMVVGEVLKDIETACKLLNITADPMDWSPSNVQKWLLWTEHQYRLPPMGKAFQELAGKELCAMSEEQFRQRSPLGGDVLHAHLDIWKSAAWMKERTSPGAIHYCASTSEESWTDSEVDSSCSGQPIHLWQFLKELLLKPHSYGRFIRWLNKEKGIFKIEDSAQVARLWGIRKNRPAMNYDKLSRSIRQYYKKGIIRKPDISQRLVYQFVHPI
To be noted: protein: recombinant; tags: N-terminal GST; dsDNA, one strand shown. Summed up:
as §1

In test [15] the target is T10, ETV7 (Homo sapiens, UniProt Q9Y603 1-341).
T10 sequence: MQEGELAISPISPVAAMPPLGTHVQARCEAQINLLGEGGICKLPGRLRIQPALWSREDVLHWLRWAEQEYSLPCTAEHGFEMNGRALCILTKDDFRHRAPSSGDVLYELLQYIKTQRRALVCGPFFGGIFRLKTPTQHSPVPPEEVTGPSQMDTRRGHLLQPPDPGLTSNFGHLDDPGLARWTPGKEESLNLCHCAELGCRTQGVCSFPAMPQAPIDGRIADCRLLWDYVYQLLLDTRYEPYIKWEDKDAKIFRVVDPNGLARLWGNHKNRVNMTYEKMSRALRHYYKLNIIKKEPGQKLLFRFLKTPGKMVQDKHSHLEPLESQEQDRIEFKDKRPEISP
The note with it: protein: recombinant; tags: N-terminal GST; dsDNA, one strand shown. Summed up: as §1

The target in test [16] is T11, ELF5 (Homo sapiens, UniProt Q9UKW6-2 1-255).
T11 sequence: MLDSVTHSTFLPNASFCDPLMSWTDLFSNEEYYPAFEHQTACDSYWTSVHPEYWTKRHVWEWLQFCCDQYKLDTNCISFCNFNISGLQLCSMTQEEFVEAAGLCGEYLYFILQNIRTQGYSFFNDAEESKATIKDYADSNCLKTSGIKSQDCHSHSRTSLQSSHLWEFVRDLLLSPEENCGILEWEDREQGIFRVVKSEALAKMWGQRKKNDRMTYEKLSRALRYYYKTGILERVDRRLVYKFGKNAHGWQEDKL
To be noted: protein: recombinant; tags: N-terminal GST; dsDNA, one strand shown. Summed up:
as §1

Test [17] concerns the target T12, ETV3 (Homo sapiens, UniProt P41162-2 1-143).
T12 sequence: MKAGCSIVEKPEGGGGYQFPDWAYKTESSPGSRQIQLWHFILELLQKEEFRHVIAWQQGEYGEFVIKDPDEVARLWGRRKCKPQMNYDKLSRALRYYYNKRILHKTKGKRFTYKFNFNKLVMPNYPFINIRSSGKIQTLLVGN
To be noted: protein: recombinant; tags: N-terminal GST; dsDNA, one strand shown. In short, it runs like this:
as §1

In test [18] the target is ETV6 (Homo sapiens, UniProt P41212 1-452). The note with it: protein: recombinant; tags: N-terminal GST; dsDNA, one strand shown. Summed up:
as §1

Chain of ETV6 (P41212 whole entry): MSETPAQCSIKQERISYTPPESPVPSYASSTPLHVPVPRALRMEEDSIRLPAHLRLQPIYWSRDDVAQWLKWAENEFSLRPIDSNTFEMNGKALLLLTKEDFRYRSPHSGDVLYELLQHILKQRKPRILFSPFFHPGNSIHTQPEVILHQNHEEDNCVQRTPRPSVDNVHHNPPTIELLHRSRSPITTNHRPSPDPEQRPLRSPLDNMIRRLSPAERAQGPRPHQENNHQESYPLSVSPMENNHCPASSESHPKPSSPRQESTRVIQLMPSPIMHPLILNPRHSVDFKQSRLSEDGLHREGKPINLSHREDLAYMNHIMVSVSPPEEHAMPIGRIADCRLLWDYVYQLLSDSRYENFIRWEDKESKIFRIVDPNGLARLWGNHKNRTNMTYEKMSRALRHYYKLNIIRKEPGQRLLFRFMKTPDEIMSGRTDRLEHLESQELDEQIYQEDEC
Chain of HSF1 (Q00613 whole entry): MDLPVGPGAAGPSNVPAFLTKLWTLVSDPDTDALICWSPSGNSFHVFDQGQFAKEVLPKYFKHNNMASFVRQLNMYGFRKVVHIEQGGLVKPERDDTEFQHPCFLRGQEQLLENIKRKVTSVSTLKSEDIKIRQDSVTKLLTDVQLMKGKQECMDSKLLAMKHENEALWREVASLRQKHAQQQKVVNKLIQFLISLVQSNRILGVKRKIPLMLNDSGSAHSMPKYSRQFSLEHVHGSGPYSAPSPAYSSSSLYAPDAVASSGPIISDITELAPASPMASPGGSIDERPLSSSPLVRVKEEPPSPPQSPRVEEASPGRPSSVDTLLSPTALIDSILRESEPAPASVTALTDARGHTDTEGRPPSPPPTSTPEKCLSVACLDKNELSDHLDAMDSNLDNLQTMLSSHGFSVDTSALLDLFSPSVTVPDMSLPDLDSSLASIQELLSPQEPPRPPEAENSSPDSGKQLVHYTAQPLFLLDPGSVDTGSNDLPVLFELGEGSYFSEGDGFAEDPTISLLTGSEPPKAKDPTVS
Chain of ELF4 (Q99607 whole entry): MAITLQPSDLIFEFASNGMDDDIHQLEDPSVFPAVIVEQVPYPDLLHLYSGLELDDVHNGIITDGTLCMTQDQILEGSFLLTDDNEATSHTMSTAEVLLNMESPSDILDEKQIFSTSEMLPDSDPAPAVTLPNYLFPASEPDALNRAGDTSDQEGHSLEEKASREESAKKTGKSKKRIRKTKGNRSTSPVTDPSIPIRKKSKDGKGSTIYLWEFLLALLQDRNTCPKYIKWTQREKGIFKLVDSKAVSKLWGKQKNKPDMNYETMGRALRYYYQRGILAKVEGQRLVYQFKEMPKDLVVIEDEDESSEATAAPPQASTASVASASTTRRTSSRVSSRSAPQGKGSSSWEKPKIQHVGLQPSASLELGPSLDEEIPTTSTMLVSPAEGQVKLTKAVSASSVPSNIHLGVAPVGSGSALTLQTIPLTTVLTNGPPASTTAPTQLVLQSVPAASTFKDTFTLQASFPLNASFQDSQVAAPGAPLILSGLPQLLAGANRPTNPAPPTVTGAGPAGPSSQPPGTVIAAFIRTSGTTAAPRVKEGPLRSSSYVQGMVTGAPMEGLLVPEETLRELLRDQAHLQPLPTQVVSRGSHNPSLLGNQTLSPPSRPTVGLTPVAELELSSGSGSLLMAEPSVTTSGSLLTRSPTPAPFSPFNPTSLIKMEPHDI
Chain of ETV5 (P41161 whole entry): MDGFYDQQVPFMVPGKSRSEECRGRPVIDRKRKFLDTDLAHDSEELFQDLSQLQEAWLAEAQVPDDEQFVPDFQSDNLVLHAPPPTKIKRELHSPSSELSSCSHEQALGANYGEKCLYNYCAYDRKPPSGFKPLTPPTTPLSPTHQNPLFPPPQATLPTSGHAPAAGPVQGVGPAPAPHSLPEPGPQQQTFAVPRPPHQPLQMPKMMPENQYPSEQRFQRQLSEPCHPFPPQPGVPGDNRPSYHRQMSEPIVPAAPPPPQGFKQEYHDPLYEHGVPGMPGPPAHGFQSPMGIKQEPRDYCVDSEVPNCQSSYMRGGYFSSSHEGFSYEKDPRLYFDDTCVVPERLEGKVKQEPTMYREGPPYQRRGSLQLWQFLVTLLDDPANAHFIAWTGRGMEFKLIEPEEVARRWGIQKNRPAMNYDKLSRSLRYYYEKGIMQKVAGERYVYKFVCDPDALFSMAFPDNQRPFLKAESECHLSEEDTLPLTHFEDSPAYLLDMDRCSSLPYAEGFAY

As to ACTAAT, the binding signal in test [1] was 1.19 fold enrichment (6-mer frequency, TF over GST control); in [2], 1.3 fold enrichment (6-mer frequency, TF over GST control); in [3], 1.81 fold enrichment (6-mer frequency, TF over GST control); in test [4], 1.46 fold enrichment (6-mer frequency, TF over GST control); in [5], 1.36 fold enrichment (6-mer frequency, TF over GST control); in test [6], 1.24 fold enrichment (6-mer frequency, TF over GST control). Also, the binding signal is 1.38 fold enrichment (6-mer frequency, TF over GST control) in test [7]; 1.33 fold enrichment (6-mer frequency, TF over GST control) in [8]; 2.71 fold enrichment (6-mer frequency, TF over GST control) in [9]; 1.3 fold enrichment (6-mer frequency, TF over GST control) in test [10]; 1.27 fold enrichment (6-mer frequency, TF over GST control) in [11]; 1.24 fold enrichment (6-mer frequency, TF over GST control) in test [12]. Further, the binding signal in test [13] is 1.28 fold enrichment (6-mer frequency, TF over GST control); in [14], 1.21 fold enrichment (6-mer frequency, TF over GST control); in test [15], 1.45 fold enrichment (6-mer frequency, TF over GST control); in [16], 1.27 fold enrichment (6-mer frequency, TF over GST control); in [17], 1.12 fold enrichment (6-mer frequency, TF over GST control); in test [18], 1.31 fold enrichment (6-mer frequency, TF over GST control).
